Results filed as inconclusive are left out. A call without a number means that no potency is given here. Calls of active or inactive are those of the source. The call rests on the fitted dose curve; in most records, active means well fitted inhibition curve with a large enough effect; inconclusive means small, poorly fitted or top-dose-only effect; inactive means flat fitted curve, though single readings scatter.
Key:
Experiment in all cases: qHTS profiling for inhibitors of Plasmodium falciparum proliferation (AID 504749); further: nearly all actives have a fitted effect of over 60% in size
Settings in all cases: P. falciparum in erythrocytes, SYBR Green DNA, 72 h; series mostly up to 12.8 µM
[1] = tested on: 7G8
Summary of the method: (§1)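 Each compound contacts P. falciparum-infected red blood cells for 72 h at 37 C; lysis buffer (Tris, EDTA, saponin, Triton X, SYBR Green I) is added and fluorescence measured next morning; values normalized to controls.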

[2] = tested on: AA1029
Summary of the method: as §1

[3] = tested on: C2A
Summary of the method: as §1

[4] = tested on: CP211
Summary of the method: as §1

[5] = tested on: CP217
Summary of the method: as §1

[6] = tested on: CP237
Summary of the method: as §1

[7] = tested on: CP252
Summary of the method: as §1

[8] = tested on: CP268
Summary of the method: as §1

[9] = tested on: CP269
Summary of the method: as §1

[10] = tested on: CP286
Summary of the method: as §1

[11] = tested on: CP291
Summary of the method: as §1

[12] = tested on: CP315
Summary of the method: as §1

[13] = tested on: DFO2036
Summary of the method: as §1

[14] = tested on: DIV30
Summary of the method: as §1

[15] = tested on: ECU
Summary of the method: as §1

[16] = tested on: HB3
Summary of the method: as §1

[17] = tested on: ICS
Summary of the method: as §1

[18] = tested on: P93_24
Summary of the method: as §1

[19] = tested on: P94_40
Summary of the method: as §1

[20] = tested on: TAB165
Summary of the method: as §1
Potency means the concentration at half of the fitted maximal effect.

SMILES	Potency [1]	Potency [2]	Potency [3]	Potency [4]	Potency [5]	Potency [6]	Potency [7]	Potency [8]	Potency [9]	Potency [10]	Potency [11]	Potency [12]	Potency [13]	Potency [14]	Potency [15]	Potency [16]	Potency [17]	Potency [18]	Potency [19]	Potency [20]
NC(N)=NC[C@@H]1COC2(CCCCC2)O1	inactive	inactive	inactive	inactive	inactive	inactive	inactive	inactive	inactive	inactive	inactive	inactive	inactive	inactive	inactive	inactive	inactive	inactive	inactive	inactive
COc1ccccc1OC[C@H](O)COC(N)=O	inactive	inactive	inactive	inactive	inactive	inactive	inactive	inactive	inactive	inactive	inactive	inactive	inactive	inactive	inactive	inactive	inactive	inactive	inactive	inactive
CN(C)[C@@H]1C(=O)C(C(N)=O)=C(O)[C@]2(O)C(=O)C3=C(O)c4c(O)ccc(Cl)c4[C@H](O)[C@H]3C[C@@H]12	–	–	inactive	inactive	inactive	–	inactive	inactive	inactive	–	inactive	inactive	–	inactive	–	–	3980 nM (active)	–	inactive	–
C[C@@H](CN(C)C)CN1c2ccccc2CCc2ccccc21	–	inactive	inactive	–	inactive	–	inactive	inactive	–	inactive	inactive	inactive	inactive	–	inactive	inactive	–	–	–	inactive
C[n+]1ccccc1/C=N\O	inactive	inactive	inactive	inactive	inactive	inactive	inactive	inactive	inactive	inactive	inactive	inactive	inactive	inactive	inactive	inactive	inactive	inactive	inactive	inactive
CC(=O)Nc1c(I)c(C(=O)N[C@H]2[C@@H](O)[C@H](O)[C@H](CO)O[C@@H]2O)c(I)c(N(C)C(C)=O)c1I	inactive	inactive	inactive	inactive	inactive	inactive	inactive	inactive	inactive	inactive	inactive	inactive	inactive	inactive	inactive	inactive	inactive	inactive	inactive	inactive
CC(C)NC[C@H](O)c1cc(O)cc(O)c1	inactive	inactive	inactive	inactive	inactive	inactive	inactive	inactive	inactive	inactive	inactive	inactive	inactive	inactive	inactive	inactive	inactive	inactive	inactive	inactive
CCN(CC)CCC[C@H](C)Nc1c2ccc(Cl)cc2nc2ccc(OC)cc12	282 nM (active)	631 nM (active)	447 nM (active)	1510 nM (active)	794 nM (active)	316 nM (active)	794 nM (active)	478 nM (active)	757 nM (active)	282 nM (active)	379 nM (active)	3010 nM (active)	398 nM (active)	1070 nM (active)	447 nM (active)	251 nM (active)	158 nM (active)	562 nM (active)	562 nM (active)	398 nM (active)
C[C@H](NCCc1ccc(O)cc1)[C@@H](O)c1ccc(O)cc1	inactive	inactive	inactive	inactive	inactive	inactive	inactive	inactive	inactive	inactive	inactive	inactive	inactive	inactive	inactive	inactive	inactive	inactive	inactive	inactive
CCN(CC)CCC[C@H](C)Nc1ccnc2cc(Cl)ccc12	1000 nM (active)	8910 nM (active)	3550 nM (active)	6750 nM (active)	–	4470 nM (active)	–	4260 nM (active)	9530 nM (active)	3160 nM (active)	3380 nM (active)	–	3980 nM (active)	6750 nM (active)	2240 nM (active)	316 nM (active)	3980 nM (active)	2820 nM (active)	5010 nM (active)	5620 nM (active)
CC1(C)S[C@@H]2[C@H](NC(=O)[C@H](C(=O)O)c3ccsc3)C(=O)N2[C@H]1C(=O)O	inactive	inactive	inactive	inactive	inactive	inactive	inactive	inactive	inactive	inactive	inactive	inactive	inactive	inactive	inactive	inactive	inactive	inactive	inactive	inactive
CO/N=C(/C(=O)NC1C(=O)N2C(C(=O)O)=C(CSc3nc(=O)c(O)nn3C)CSC12)c1csc(N)n1 (stereo not drawn)	inactive	inactive	inactive	inactive	inactive	inactive	inactive	inactive	inactive	inactive	inactive	inactive	inactive	inactive	inactive	inactive	inactive	inactive	inactive	inactive
O=C(O)/C=C\c1ccc(Cn2ccnc2)cc1	inactive	inactive	inactive	inactive	inactive	inactive	inactive	inactive	–	inactive	inactive	inactive	inactive	inactive	inactive	inactive	inactive	inactive	inactive	inactive
CN[C@@H]1[C@H](O[C@@H]2O[C@H](CO)[C@@H](N)[C@H](O)[C@@H]2O)O[C@H]2C[C@@H](N)[C@@H](O[C@H]3[C@@H](O)[C@H](O)[C@H](N)C[C@@H]3N)O[C@H]2[C@H]1O	inactive	inactive	inactive	inactive	inactive	inactive	inactive	inactive	inactive	inactive	inactive	inactive	inactive	inactive	inactive	inactive	inactive	inactive	inactive	inactive
CN(C)[C@H]1C(=O)C(C(=O)NCN2CCCC2)=C(O)[C@]2(O)C(=O)C3=C(O)c4c(O)cccc4[C@@](C)(O)[C@H]3C[C@@H]12	inactive	inactive	inactive	inactive	inactive	inactive	inactive	inactive	inactive	inactive	inactive	inactive	inactive	inactive	inactive	inactive	inactive	inactive	inactive	inactive
N[C@@H](CO)C(=O)NNCc1ccc(O)c(O)c1O	inactive	inactive	inactive	inactive	inactive	inactive	inactive	inactive	inactive	inactive	inactive	inactive	inactive	inactive	inactive	inactive	inactive	inactive	inactive	inactive
NS(=O)(=O)c1cc([C@@]2(O)NC(=O)c3ccccc32)ccc1Cl	inactive	inactive	inactive	inactive	inactive	inactive	inactive	inactive	inactive	inactive	inactive	inactive	inactive	inactive	inactive	inactive	inactive	inactive	inactive	inactive
C[N+]1(C)CCC[C@@H](OC(=O)C(O)(c2ccccc2)c2ccccc2)C1	inactive	inactive	inactive	inactive	inactive	inactive	inactive	inactive	inactive	inactive	inactive	–	inactive	inactive	inactive	inactive	inactive	inactive	inactive	inactive
CC1(C)Oc2ccc(C#N)cc2[C@H](N2CCCC2=O)[C@H]1O	inactive	inactive	inactive	inactive	inactive	inactive	inactive	inactive	inactive	inactive	inactive	inactive	inactive	inactive	inactive	inactive	inactive	inactive	inactive	inactive
C[C@@H](C(=O)O)c1ccc(C(=O)c2cccs2)cc1	inactive	inactive	inactive	inactive	inactive	inactive	inactive	inactive	inactive	inactive	inactive	inactive	inactive	inactive	inactive	inactive	inactive	inactive	inactive	inactive
CC(=O)N(CC(O)CN(C(C)=O)c1c(I)c(C(=O)NC[C@@H](O)CO)c(I)c(C(=O)NC[C@@H](O)CO)c1I)c1c(I)c(C(=O)NC[C@@H](O)CO)c(I)c(C(=O)NC[C@@H](O)CO)c1I	inactive	inactive	inactive	inactive	inactive	inactive	inactive	inactive	inactive	inactive	inactive	inactive	inactive	inactive	inactive	inactive	inactive	inactive	inactive	inactive
CCN1C(=O)N[C@@H](c2ccccc2)C1=O	inactive	inactive	inactive	inactive	inactive	inactive	inactive	inactive	inactive	inactive	inactive	inactive	inactive	inactive	inactive	inactive	inactive	inactive	inactive	inactive
Cn1c(=O)c2c(ncn2C[C@@H](O)CO)n(C)c1=O	inactive	inactive	inactive	inactive	inactive	inactive	inactive	inactive	inactive	inactive	inactive	inactive	inactive	inactive	inactive	inactive	inactive	inactive	inactive	inactive
CN[C@@H](CC(C)C)C(=O)N[C@@H]1C(=O)N[C@H](CC(N)=O)C(=O)N[C@@H]2C(=O)N[C@H]3C(=O)N[C@H](C(=O)N[C@H](C(=O)O)c4cc(O)cc(O)c4-c4cc3ccc4O)[C@H](O)c3ccc(c(Cl)c3)Oc3cc2cc(c3O[C@H]2O[C@@H](CO)[C@@H](O)[C@@H](O)[C@@H]2O[C@@H]2C[C@](C)(N)[C@H](O)[C@H](C)O2)Oc2ccc(cc2Cl)[C@@H]1O	inactive	inactive	inactive	inactive	inactive	inactive	inactive	inactive	inactive	inactive	inactive	inactive	inactive	inactive	inactive	inactive	inactive	inactive	inactive	inactive
COc1ccc(C[C@@H]2c3cc(OC)c(OC)cc3CC[N@+]2(C)CCC(=O)OCCCCCOC(=O)CC[N@@+]2(C)CCc3cc(OC)c(OC)cc3[C@H]2Cc2ccc(OC)c(OC)c2)cc1OC	inactive	inactive	inactive	inactive	inactive	inactive	inactive	inactive	inactive	inactive	inactive	inactive	inactive	inactive	inactive	inactive	inactive	inactive	inactive	inactive

— PubChem BioAssay (NCATS)
